Some test systems named below: RPMI-8226 leukemia; OVCAR-8 ovarian; OVCAR-5 ovarian; OVCAR-4 ovarian; SK-OV-3 ovarian; IGROV1 ovarian; OVCAR-3 ovarian; HS 578T breast; NCI/ADR-RES ovarian; T-47D breast.
Holding throughout (experiment): NCI-60 one-dose screen, 48 h (100 = growth as untreated, 0 = no growth, -100 = all killed)
Holding throughout (settings): 10 µM

SMILES strings stand for the structures. Compounds without any hit were thinned out: in the full panel of roughly 83,000, 20% have a hit.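 Percent growth is the endpoint: 0 to 100 indicates growth inhibition (40 means 60% inhibition), 0 means no net growth, and negative values indicate cell death.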 Unmarked numbers belong to inactive results. Activity calls are given as the source filed them. How the source made its calls: active means growth percent below 10; inactive means the rest.

As for `CCN(CC)CCN1CC(=O)Nc2cc(Cl)ccc21`, the growth in the experiment on RPMI-8226 leukemia is 109%; with OVCAR-8 ovarian, 108%; with OVCAR-5 ovarian, 102%; with OVCAR-4 ovarian, 103%; in the experiment on SK-OV-3 ovarian, 110%; with IGROV1 ovarian, 99.9%. The growth is 109% with OVCAR-3 ovarian, 94.4% in the experiment on HS 578T breast, 94.2% in the experiment with NCI/ADR-RES ovarian and 107% in the experiment with T-47D breast.

For the compound `O=C(Nc1ccncc1)C(=O)c1cn(S(=O)(=O)c2cccc(Cl)c2)c2ccccc12`, the growth is 47.2% in the experiment on RPMI-8226 leukemia; 76.2% with OVCAR-8 ovarian; 107% in the experiment with OVCAR-5 ovarian; 74.8% in the experiment with OVCAR-4 ovarian; 96.6% with SK-OV-3 ovarian; 52.7% with IGROV1 ovarian. Also, the growth was 45.7% in the experiment with OVCAR-3 ovarian, 86.8% with HS 578T breast, 43.6% with NCI/ADR-RES ovarian and 70% in the experiment on T-47D breast.

In the case of `COc1cc(NC(=O)CCSc2nc3ccc(C)cc3c(=O)n2Cc2ccccc2)cc(OC)c1OC`, the growth with RPMI-8226 leukemia is 83.8%; in the experiment on OVCAR-8 ovarian, 29.9%; in the experiment with OVCAR-5 ovarian, 94.2%; with OVCAR-4 ovarian, -32.1% (active); in the experiment with SK-OV-3 ovarian, 30.2%; with IGROV1 ovarian, 110%. Also, the growth with OVCAR-3 ovarian was 67.9%; in the experiment on HS 578T breast, 6.72% (active); in the experiment on NCI/ADR-RES ovarian, 83.8%; in the experiment with T-47D breast it was 65.6%.

Take `C#Cc1ccc(-n2c(/C=C/c3ccc(O)cc3)nc3ncccc3c2=O)cc1`: the growth in the experiment on RPMI-8226 leukemia was 46.9%; in the experiment on OVCAR-8 ovarian it was 75.2%; in the experiment on OVCAR-5 ovarian it was 97.4%; in the experiment with OVCAR-4 ovarian it was 61%; in the experiment with SK-OV-3 ovarian, 45.5%; in the experiment on IGROV1 ovarian it was 62.5%. Besides, the growth in the experiment with OVCAR-3 ovarian is 4.59% (active); in the experiment on HS 578T breast it was 64%; in the experiment with NCI/ADR-RES ovarian, 55%; in the experiment on T-47D breast it was 67.4%.

Take `O=C(Nc1cccc(-n2cc(-c3ccncc3)c(-c3cc(O)cc(Cl)c3)n2)c1)c1ccc(N2CCOCC2)c(C(F)(F)F)c1`: the growth in the experiment with RPMI-8226 leukemia was -3.77% (active); with OVCAR-8 ovarian, 22.7%; in the experiment on OVCAR-5 ovarian, 81.4%; with OVCAR-4 ovarian, 77.1%; in the experiment on SK-OV-3 ovarian, 50.7%; in the experiment on IGROV1 ovarian, 44.3%. Moreover, the growth with OVCAR-3 ovarian was 36.4%; in the experiment on HS 578T breast, 17.9%; in the experiment with NCI/ADR-RES ovarian, 35%; with T-47D breast it was 29.3%.

For the compound `CCN1CCC(CCOC)(CN2c3ccccc3Sc3ccc(Cl)cc32)C1` (stereo not given), the growth with RPMI-8226 leukemia is 47.4%; in the experiment on OVCAR-8 ovarian, 73.7%; with OVCAR-5 ovarian it was 54.4%; with OVCAR-4 ovarian, 46.3%; in the experiment on SK-OV-3 ovarian, 78.7%; in the experiment on IGROV1 ovarian, 30.7%. Besides, the growth in the experiment with OVCAR-3 ovarian was 64.8%; in the experiment with HS 578T breast, 51.5%; in the experiment on NCI/ADR-RES ovarian it was 75.8%; in the experiment with T-47D breast, 70.5%.

In the case of `CCCCCCCNc1nc(C=O)ncc1-c1ccc(C(F)(F)F)cc1`, the growth in the experiment with RPMI-8226 leukemia is 84%; with OVCAR-8 ovarian, 102%; in the experiment on OVCAR-5 ovarian, 103%; in the experiment on OVCAR-4 ovarian, 110%; in the experiment with SK-OV-3 ovarian, 96.5%; with IGROV1 ovarian it was 89.8%. The growth in the experiment with OVCAR-3 ovarian was 97.6%; with HS 578T breast it was 107%; in the experiment with NCI/ADR-RES ovarian, 90.1%; in the experiment on T-47D breast it was 81.6%.

As for `CCCCOc1ccc(NC(=O)Nc2nnc(C)s2)cc1`, the growth with RPMI-8226 leukemia was 80.8%; with OVCAR-8 ovarian, 90.5%; in the experiment with OVCAR-5 ovarian it was 102%; in the experiment on OVCAR-4 ovarian it was 100%; with SK-OV-3 ovarian, 102%; in the experiment on IGROV1 ovarian, 91.6%. Besides, the growth in the experiment with OVCAR-3 ovarian was 120%; with HS 578T breast it was 116%; in the experiment on NCI/ADR-RES ovarian it was 93.3%; in the experiment with T-47D breast, 77.9%.

On to `Cc1cc(=O)[nH]c(N/N=C/c2ccccc2O)n1`, for which the growth is 68.6% with RPMI-8226 leukemia; 83.3% in the experiment on OVCAR-8 ovarian; 95.2% in the experiment with OVCAR-5 ovarian; 22.4% in the experiment with OVCAR-4 ovarian; 78.3% in the experiment on SK-OV-3 ovarian; 59.6% in the experiment with IGROV1 ovarian. Further, the growth was 6.7% (active) in the experiment with OVCAR-3 ovarian, 104% with HS 578T breast, 16.3% in the experiment on NCI/ADR-RES ovarian and 48.7% in the experiment on T-47D breast.

Turning to `Cc1ccc(S(=O)(=O)OCCN(CCOS(=O)(=O)c2ccc(C)cc2)c2c[nH]c(=O)[nH]c2=O)cc1`, the growth with RPMI-8226 leukemia is 100%; in the experiment on OVCAR-8 ovarian it was 103%; in the experiment with OVCAR-5 ovarian, 102%; in the experiment on OVCAR-4 ovarian, 97.9%; in the experiment with SK-OV-3 ovarian, 100%; in the experiment on IGROV1 ovarian, 112%. In addition, the growth in the experiment on OVCAR-3 ovarian is 120%; in the experiment on HS 578T breast, 140%; in the experiment on NCI/ADR-RES ovarian, 112%; in the experiment on T-47D breast it was 100%.

Regarding `CCCCCCCCCCCCCCCC(=O)OC1[C@@H](OC(=O)CCCCCCCCCCCCCCC)[C@@H](C(=O)N[C@@H](CCCCN)C(=O)OC)O[C@H]1n1cnc2c(=O)[nH]c(NC(=O)C(C)C)nc21` (stereo not given in full), the growth is 92.5% in the experiment with RPMI-8226 leukemia; 87% with OVCAR-8 ovarian; 108% with OVCAR-5 ovarian; 120% with OVCAR-4 ovarian; 99.4% in the experiment on SK-OV-3 ovarian; 91.8% in the experiment with IGROV1 ovarian. For the same compound, the growth in the experiment with OVCAR-3 ovarian was 105%; in the experiment on HS 578T breast, 107%; with NCI/ADR-RES ovarian it was 102%; with T-47D breast, 88.2%.

Take `C[C@@H]1C=C2C(=O)O[C@@H]3CC[C@H](C1)[C@]23O`: the growth is 75.8% with RPMI-8226 leukemia; 78.3% with OVCAR-8 ovarian; 104% with OVCAR-5 ovarian; 76.5% with OVCAR-4 ovarian; 105% in the experiment with SK-OV-3 ovarian; 42.2% in the experiment with IGROV1 ovarian. For the same compound, the growth is 66.9% in the experiment on OVCAR-3 ovarian, 96.4% with HS 578T breast, 93.2% with NCI/ADR-RES ovarian and 26.3% in the experiment with T-47D breast.

As for `CN(C)N=Nc1nn(C(=O)Nc2ccc(Cc3ccccc3)cc2)c2ccccc12`, the growth is 47.5% with RPMI-8226 leukemia; 48.8% with OVCAR-8 ovarian; 71% with OVCAR-5 ovarian; 52.1% in the experiment with OVCAR-4 ovarian; 102% with SK-OV-3 ovarian; 84.8% in the experiment with IGROV1 ovarian. Further, the growth in the experiment on OVCAR-3 ovarian was 45.7%; in the experiment on HS 578T breast it was 100%; in the experiment with NCI/ADR-RES ovarian it was 46.6%; in the experiment with T-47D breast, 24.3%.

Regarding `COc1cc(Cl)cc(-c2nn(-c3cccc(NC(=O)Nc4ccc(Cl)c(Cl)c4)c3)cc2-c2ccncc2)c1`, the growth in the experiment on RPMI-8226 leukemia was -4.44% (active); with OVCAR-8 ovarian, 1.93% (active); with OVCAR-5 ovarian, 37.8%; in the experiment on OVCAR-4 ovarian, 13.3%; in the experiment on SK-OV-3 ovarian, 14.2%; in the experiment with IGROV1 ovarian, 36.7%. Moreover, the growth is 4.12% (active) with OVCAR-3 ovarian, 28.5% in the experiment with HS 578T breast, 8.59% (active) in the experiment with NCI/ADR-RES ovarian and 18.6% in the experiment on T-47D breast.
